Screening results from PubChem BioAssay.
VDR inhibitor = inhibitors of human vitamin D receptor. P11473. VDR-SRC2-3 peptide fluorescence polarization, 2 h. Potency, µM, inactives show max response, negative = inhibition, usual class: inhibitors. 400,000 tested, 0.93% active. AID 504847; also: potency is read from the fitted curve at half-maximal effect; % is scaled to controls: 0 for no effect and ±100 for the full control effect
Target sequence (P11473 whole entry, looked up): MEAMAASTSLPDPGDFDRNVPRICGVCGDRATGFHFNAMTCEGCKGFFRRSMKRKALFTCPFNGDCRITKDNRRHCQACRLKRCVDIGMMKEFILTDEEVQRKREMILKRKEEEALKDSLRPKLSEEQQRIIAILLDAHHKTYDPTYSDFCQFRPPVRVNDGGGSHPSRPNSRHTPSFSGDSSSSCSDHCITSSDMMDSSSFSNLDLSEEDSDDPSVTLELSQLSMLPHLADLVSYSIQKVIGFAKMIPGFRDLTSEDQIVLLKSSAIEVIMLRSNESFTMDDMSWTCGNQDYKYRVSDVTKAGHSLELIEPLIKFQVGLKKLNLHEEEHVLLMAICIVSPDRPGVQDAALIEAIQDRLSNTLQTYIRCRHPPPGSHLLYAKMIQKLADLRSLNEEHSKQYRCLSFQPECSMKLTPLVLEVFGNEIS
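Reagent solutions, kept cold and dark, are dispensed first; compounds are then pinned in at 23 nl, plates briefly spun, and incubated 2 h at ambient temperature. Inhibition of VDR–SRC2-3 peptide binding is read by fluorescence polarization.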
PI5P4K alpha inh = blocks human PI5P4K alpha kinase activity; PI5P4Kalpha enzyme, ADP-Glo luminescence, 60 min; active compounds read low; AID 652105; max response, %; 330,000 tested, 1.2% active; active = max response of -50% or lower; inconclusive = between -30% and -50%; inactive = -30% or higher; also: value at the top dose of about 77 µM; % is scaled to controls: 0 for no effect and ±100 for the full control effect
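Compounds were pin-transferred onto PI5P4Kalpha and substrate in HEPES pH 7.4 buffer with EGTA, CHAPS and 5% DMSO. ATP (5 microM final) started the reaction, which ran 60 minutes at room temperature before ADP-Glo detection.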
PLK1 PBD inh = blocks phosphopeptide binding to human PLK1 polo-box domain. P53350. Plk1 PBD binding of FITC phosphopeptide, fluorescence polarization. Potency, µM, for the others: max response, negative = inhibition, hits mostly inhibitors. 360,000 tested, 2.8% active. AID 720504; also: potency is read from the fitted curve at half-maximal effect; series mostly up to about 57 µM; % is scaled to controls: 0 for no effect and ±100 for the full control effect; nearly all actives have a fitted effect of over 65% in size
Rango-impB inh = inhibitors of Rango-importin beta complex formation | Rango CFP/YFP FRET sensor + importin beta, 45 min | 340,000 tested, 0.031% active | Q14974 | Potency, µM (highest dose often 92.2 µM), for inactives: top-dose inhibition of complex formation; calls by dose curve;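 also: potency is read from the fitted curve at half-maximal effect; 0% = DMSO wells and 100% = buffer wells lacking importin beta; nearly all actives have a fitted effect of over 15% in size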
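Inhibition scored from the CFP 486 nm/YFP 530 nm FRET ratio 45 min after adding 0.125 microM importin beta to 50 nM Rango biosensor preincubated 5 min with compound (room temperature, PBS with DTT, Tween-20, BSA). No-importin wells as positive control.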
KAT2A inh = blocks human GCN5L2 histone acetyltransferase. Q92830. GCN5L2 HAT assay, ThioGlo1 CoA-SH fluorescence. Potency, µM (titrated, usually from 58.9 µM), without a hit: at the highest dose activity change, negative = inhibition, usual class: inhibitors. 390,000 tested, 0.21% active; also: potency is read from the fitted curve at half-maximal effect; % is scaled to controls: 0 for no effect and ±100 for the full control effect
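qHTS, 1536-well. 20nM enzyme, pH 7.5 HEPES/EDTA/Tween-20 buffer; 15 min compound preinc., RT. Start: 75uM H3(1-25), 70uM AcCoA, 50uM ThioGlo1. Read Ex340/Em540 at t=0 (autofluorescence flag) and t=20 min.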
Rango release inh = inhibition of RanGTP-driven Rango-importin beta dissociation; Potency, µM (series often up to 46.1 µM), without a hit: at the highest dose activity change, negative = inhibition; 340,000 tested, 0.071% active; Biochemical FRET Rango-importin beta, RanGTP-induced dissociation; O95149+P62826; calls by dose curve; also: potency is read from the fitted curve at half-maximal effect; % of control where 0% means no effect; nearly all actives have a fitted effect of over 45% in size
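Two FRET readings bracket the reaction: one 5 min after compound meets Rango–importin beta, another 45 min after RanGTP-RCC1 (0.6 uM Ran, 0.2 uM RCC1, 2 mM GTP) is added. Only the second defines inhibition.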
ADP-Glo interf = ADP-Glo luciferase interference, PI5P4K counter-screen. shares compounds with PI5P4K alpha inh. ADP-Glo detection counter-screen, luciferase luminescence, no enzyme. Potency, µM (doses to about 76.9 µM), for inactives: at the highest dose activity change, negative = inhibition, hits mostly inhibitors. 1,100 tested, under 10 active. AID 743285
* marks the source's active call; other numbers are inactive results; u = inconclusive; x = not tested or not shown; [ ] = another dose, or the depositor's remark. Sampled rows, rich in hits. Any-hit rate of the full collection: about 3.6%. Unless noted, calls follow the shape of the dose curve; as a rule, active = well fitted curve in the direction sought with a large enough effect; inconclusive = small, poorly fitted or top-dose-only effect, or another doubt; inactive = no such curve, though single readings can be large; an effect the other way counts as inactive or inconclusive.

SMILES	VDR inhibitor	PI5P4K alpha inh	PLK1 PBD inh	Rango-impB inh	KAT2A inh	Rango release inh	ADP-Glo interf
Cc1c(NC(=O)c2sc3ccccc3c2Cl)cccc1-c1nc2ccccc2o1	6%	x	x	x	5%	x	x
Cc1c(Cl)cccc1NC(=S)N(CCCN1CCOCC1)Cc1cccs1	-10%	7	-6%	-3%	2%	-2%	x
CCOC(=O)C1C(c2ccc(O)c(OC)c2)NC(=O)NC1(O)C(F)(F)F (stereo not drawn)	-7%	-3	2%	-2%	-8%	9%	x
CNC(=O)c1c(N)sc2c1CCCCC2	x	x	x	x	-11%	x	x
COc1ccc(NC(=O)c2cc(-c3ccco3)nc3ccccc23)cc1S(=O)(=O)N1CCOCC1	28µM*	-59*	21µM*	-1%	u	7%	-10%
O=C(Nc1cccc(Cl)c1)c1ccc2nc(Cc3ccccc3)oc2c1	5%	x	x	x	-3%	x	x
O=C(O)c1cccc(S(=O)(=O)NCCC(c2ccccc2)c2ccccc2)c1	4%	2	0%	-5%	-16%	-9%	x
Cc1csc(NC(=O)CSc2nc3sc(C)c(C)c3c(=O)[nH]2)n1	u	-57*	2.4µM*	-1%	-11%	-5%	-1%
CCOC(=O)Cc1cc(=O)n2[nH]c(-c3ccccc3)c(-c3ccccc3)c2n1	-1%	-50*	-28%	-2%	-7%	-1%	3%
CCCN1C(=O)C2(c3ccccc31)c1c(oc3ccc(C)cc3c1=O)C(=O)N2CCOC (stereo not drawn)	4%	x	x	x	-2%	x	x
NC(=O)c1ccsc1NC(=O)COC(=O)c1nc(Cl)ccc1Cl	-2%	-53*	-9%	1%	3%	42%	-3%
CN(C)C(CNC(=O)c1cc(-c2ccco2)nc2ccccc12)c1ccccc1 (stereo not drawn)	19%	-54*	u	-2%	u	-1%	-1%
O=S1(=O)CC(N2CCSCC2)CN1Cc1cn(Cc2ccc(F)cc2)nn1 (stereo not drawn)	x	-28	-12%	x	x	x	2%
O=C(/C=C/c1ccccc1)N/C(=C/c1ccccc1)C(=O)NCCO	6%	x	-2%	1%	-5%	2%	x
O=C(O)c1cc2c(N3CCC(Cc4ccccc4)CC3)ncnc2s1	-21%	x	-16%	1%	-23%	4%	3%
Oc1ccc(-c2n[nH]c(=S)n2-c2ccc3c(c2)OCCO3)c(O)c1	-1%	u	-27%	2%	-10%	-5%	x
CC1CCCCN1C(=O)Cn1cnc2cc([N+](=O)[O-])ccc2c1=O (stereo not drawn)	u	-69*	9.5µM*	u	2%	-6%	-3%
CCC1CCCCN1C(=S)NC(=O)c1cccs1 (stereo not drawn)	-10%	-5	-13%	3%	-7%	-10%	x
Cc1noc(C)c1CCC(=O)N1CCCC(CCC(=O)NCc2ccc(F)c(F)c2)C1 (stereo not drawn)	-6%	-61*	-13%	3%	-6%	2%	1%
COc1ccccc1CNc1nc(NCc2ccccc2OC)c2sccc2n1	x	x	-1%	x	x	x	-4%
Cc1ccc2c(c1)sc1nc(-c3cc4cc(Cl)ccc4oc3=O)cn12	10%	x	x	x	-7%	x	x
CCc1nnc(NC(=O)c2cc(-c3ccco3)nc3ccccc23)s1	-9%	-78*	u	-3%	-11%	-3%	-6%
O=C(O)c1sccc1NC(=O)c1c(Cl)cccc1Cl	-1%	-55*	-2%	1%	2%	16%	2%
Cc1cccc(NC(=O)CSc2nc(=O)n(CCN3CCOCC3)c3c2CCC3)c1	7%	x	x	x	-10%	x	x
COc1ccc(C(=O)NCc2nnc(SC)n2C2CCCCC2)cc1	3%	-54*	-7%	0%	-1%	13%	9%
SMILES	VDR inhibitor	PI5P4K alpha inh	PLK1 PBD inh	Rango-impB inh	KAT2A inh	Rango release inh	ADP-Glo interf
COc1ccc(CN2CCC(=O)N([C@H](CO)CC(C)C)CC2)cc1OC	6%	-59*	-2%	5%	-3%	1%	-7%
Cc1ccc2cc(CCl)c(Cl)nc2c1	9%	-79*	-18%	-2%	-10%	-1%	0%
C1=C(c2ccc(-c3ccccc3)cc2)Nc2ncnn2C1c1ccco1 (stereo not drawn)	1%	-56*	4.7µM*	u	u	u	-11%
Cc1ccc(NC2=C(Cl)C(=O)OC2OC(=O)c2ccco2)cc1C (stereo not drawn)	0%	10	-11%	1%	-4%	11%	x
Cc1cc(C)cc(NC(=O)Cn2nnc(C(=O)NCc3ccc(F)cc3)c2N)c1	20µM*	-56*	3µM*	-2%	-8%	-2%	-3%
CCC(CC)C(=O)NCc1ccc2c(c1)cc(C)n2C	8%	x	-17%	u	-10%	u	x
CCC(C)n1c(SCC(=O)Nc2ccc3[nH]c(=O)[nH]c3c2)nc2ccccc2c1=O (stereo not drawn)	-8%	-50*	-22%	4%	-7%	-3%	-1%
O=C(O)c1cc(C(=O)O)cc(-c2ccc(/C=c3/sc4nc5ccccc5n4c3=O)o2)c1	8%	-27	-15%	u	-12%	u	x
CCN1CCN(Cc2ccc(NC(=O)c3ccc(C)c(NC(=O)c4cc(-c5ccc(Br)cc5)n[nH]4)c3)cc2C(F)(F)F)CC1	7%	-57*	-20%	-4%	-4%	4%	0%
CCn1c(=O)c2cc(C(=O)NCCCN3CCN(c4ccc(F)cc4)CC3)sc2c2ccccc21	-13%	x	x	x	0%	x	x
O=C(NCCNC(=O)c1ccccc1[N+](=O)[O-])c1ccccc1[N+](=O)[O-]	0%	4	-1%	2%	x	2%	x
CCn1c(OC)nc2c1c(=O)n(C)c(=O)n2C	-13%	-5	2%	4%	-18%	2%	x
O=C(Nc1ccccc1Cl)C1(c2ccccc2)CC1(Cl)Cl (stereo not drawn)	-16%	3	4%	-2%	-6%	5%	x
CCOc1cccc(NC(=O)CSc2nncn2N)c1	14%	x	0%	1%	-3%	2%	x
